Measured values as given in PubChem BioAssay.
For some assays here: Entries with a potency or affinity are not part of this list. Activity calls are given as the source filed them. Unless noted, no rule for the calls is given here.

Key:
[1] = antimalarial activity against Dd2 strain (AID 2302;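 active = growth inhibition above 50% at the single 2 µM test dose, taken to imply half-maximal potency below 2 µM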;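 also: 0% = DMSO untreated growth and 100% = chloroquine plus artemisinin killed control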); details: P. falciparum Dd2 in RBCs, LDH growth readout, 72 h; at 2 µM; hits give high values
[2] = HepG2 cytotoxicity, primary screen, cytotoxicity control for P. falciparum antimalarial project, cell-based, ATP luminescence (AID 2303;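 active = inhibition above 50%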;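 also: 0% = DMSO wells and 100% = digitonin-killed cells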); details: HepG2 viability, 24-48 h, at 10 µM, hits give high values
[3] = target: L-lactate dehydrogenase (Plasmodium falciparum (isolate CDC / Honduras)) (UniProt Q27743); experiment: PfLDH activity inhibition – cell lysate, 3D7 strain, counter-screen for P. falciparum growth inhibition project (AID 2304);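 also: 0% = vehicle and 100% = reference inhibitor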; details: P. falciparum 3D7 crude extract, LDH APAD/NBT absorbance; at 2 µM; hits give high values
[4] = inhibition of 3D7 malaria parasite growth – strain 3D7 (AID 2306);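 also: 0% = DMSO wells and 100% = chloroquine plus artemisinin control wells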; details: P. falciparum 3D7 erythrocytic growth, LDH absorbance, 72 h; at 2 µM; hits give high values
[5] = target: Calcium-dependent protein kinase 1 (Plasmodium falciparum (isolate 3D7)) (UniProt P62344); experiment: PfCDPK1 kinase inhibitors, biochemical, TCAMS library (AID 1159585; cut-off not given, nearly all actives have IC50 up to about 0.98 µM;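 also: inhibitors leave more ATP so luminescence rises with inhibition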); details: recombinant PfCDPK1, Kinase-Glo ATP depletion luminescence
[6] = target: Plasmodium falciparum protein kinase 6 (PK6, PF3D7_1337100) (UniProt Q8IDW1); experiment: PfPK6 kinase inhibitors, biochemical, TCAMS library (AID 1159586); details: recombinant PfPK6, Kinase-Glo ATP depletion luminescence
[7] = target: Protein kinase 7 (PK7), Plasmodium falciparum 3D7 (PF3D7_0213400) (UniProt Q7YTF7); experiment: inhibition of Plasmodium PK7 catalytic activity – biochemical, TCAMS antimalarial set, Kinase-Glo luminescence (AID 1159587); details: recombinant PfPK7, Kinase-Glo ATP depletion luminescence
[8] = target: Calcium-dependent protein kinase 4 (Plasmodium falciparum (isolate 3D7)) (UniProt Q8IBS5); experiment: PfCDPK4 kinase inhibitors, biochemical, TCAMS library (AID 1159588; cut-off not given, nearly all actives have IC50 up to about 0.91 µM); details: recombinant PfCDPK4, Kinase-Glo ATP depletion luminescence
Calcium-dependent protein kinase 4 (Plasmodium falciparum (isolate 3D7)), sequence (Q8IBS5 whole entry, looked up): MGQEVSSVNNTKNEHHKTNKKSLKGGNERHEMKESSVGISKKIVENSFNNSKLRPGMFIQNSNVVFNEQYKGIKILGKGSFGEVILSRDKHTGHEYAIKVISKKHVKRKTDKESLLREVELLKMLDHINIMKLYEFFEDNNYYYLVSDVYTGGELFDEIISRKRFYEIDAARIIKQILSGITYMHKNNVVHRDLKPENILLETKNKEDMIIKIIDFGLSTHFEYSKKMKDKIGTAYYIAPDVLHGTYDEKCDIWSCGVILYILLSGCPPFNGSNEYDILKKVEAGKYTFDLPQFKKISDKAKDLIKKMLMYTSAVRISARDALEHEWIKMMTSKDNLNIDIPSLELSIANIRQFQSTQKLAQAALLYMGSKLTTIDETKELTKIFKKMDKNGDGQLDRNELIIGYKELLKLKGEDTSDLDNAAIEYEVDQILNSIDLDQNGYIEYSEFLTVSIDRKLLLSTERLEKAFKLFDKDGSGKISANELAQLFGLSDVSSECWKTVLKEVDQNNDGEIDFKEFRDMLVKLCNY

Calcium-dependent protein kinase 1 (Plasmodium falciparum (isolate 3D7)), sequence (P62344 whole entry, looked up): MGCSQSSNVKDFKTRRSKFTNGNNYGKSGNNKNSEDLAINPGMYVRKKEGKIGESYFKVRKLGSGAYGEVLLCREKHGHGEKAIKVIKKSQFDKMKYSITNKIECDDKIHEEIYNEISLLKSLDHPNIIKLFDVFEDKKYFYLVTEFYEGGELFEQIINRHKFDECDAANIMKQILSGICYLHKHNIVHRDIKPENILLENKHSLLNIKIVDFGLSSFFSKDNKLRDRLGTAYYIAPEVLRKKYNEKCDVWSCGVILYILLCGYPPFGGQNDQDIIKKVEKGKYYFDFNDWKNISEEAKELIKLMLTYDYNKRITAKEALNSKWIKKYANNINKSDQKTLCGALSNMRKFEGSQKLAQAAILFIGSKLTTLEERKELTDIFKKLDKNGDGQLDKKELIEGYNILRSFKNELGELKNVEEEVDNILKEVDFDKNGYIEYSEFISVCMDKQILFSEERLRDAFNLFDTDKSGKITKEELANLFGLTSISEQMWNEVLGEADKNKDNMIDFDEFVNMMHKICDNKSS
L-lactate dehydrogenase (Plasmodium falciparum (isolate CDC / Honduras)), sequence (Q27743 whole entry, looked up): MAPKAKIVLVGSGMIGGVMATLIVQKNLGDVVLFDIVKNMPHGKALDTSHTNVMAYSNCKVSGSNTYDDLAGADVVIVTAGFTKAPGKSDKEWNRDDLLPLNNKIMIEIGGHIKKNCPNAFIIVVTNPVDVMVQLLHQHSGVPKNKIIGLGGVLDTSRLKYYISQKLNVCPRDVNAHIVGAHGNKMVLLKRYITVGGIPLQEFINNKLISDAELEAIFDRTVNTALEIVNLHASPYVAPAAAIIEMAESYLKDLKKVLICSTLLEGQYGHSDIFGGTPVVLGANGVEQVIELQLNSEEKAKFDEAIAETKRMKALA
Plasmodium falciparum protein kinase 6 (PK6, PF3D7_1337100), sequence (Q8IDW1 1-305): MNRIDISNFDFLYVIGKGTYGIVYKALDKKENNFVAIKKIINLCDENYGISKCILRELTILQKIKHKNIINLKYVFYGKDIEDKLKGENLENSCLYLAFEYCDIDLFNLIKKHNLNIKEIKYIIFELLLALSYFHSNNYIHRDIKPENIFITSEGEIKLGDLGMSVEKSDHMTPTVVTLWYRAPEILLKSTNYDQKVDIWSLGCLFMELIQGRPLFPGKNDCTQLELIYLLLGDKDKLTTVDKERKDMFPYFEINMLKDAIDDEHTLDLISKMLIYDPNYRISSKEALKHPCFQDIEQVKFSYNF
Protein kinase 7 (PK7), Plasmodium falciparum 3D7 (PF3D7_0213400), sequence (Q7YTF7 1-343): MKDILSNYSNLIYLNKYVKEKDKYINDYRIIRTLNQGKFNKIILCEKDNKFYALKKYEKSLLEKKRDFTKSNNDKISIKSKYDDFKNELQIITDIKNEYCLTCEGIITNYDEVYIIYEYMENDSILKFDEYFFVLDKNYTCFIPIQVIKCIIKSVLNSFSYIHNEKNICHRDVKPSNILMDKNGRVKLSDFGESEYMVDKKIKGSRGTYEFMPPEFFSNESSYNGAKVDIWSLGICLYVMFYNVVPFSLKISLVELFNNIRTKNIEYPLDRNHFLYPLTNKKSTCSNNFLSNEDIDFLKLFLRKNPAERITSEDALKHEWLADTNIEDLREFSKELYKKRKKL

Cn1cncc1C(=O)Nc1cccc(-c2cccc(-c3nc4ccccc4[nH]3)c2)c1
active: growth inhibition [4] 102%
inactive: growth inhibition [1] 35% | inhibition [2] 9% | inhibition [3] 3% | outcome [5] | outcome [6] | outcome [7] | outcome [8]

O=C(CN1CCC(NCc2cnc(-c3ccc(Cl)cc3)[nH]2)CC1)N1CCc2ccccc21
inactive: growth inhibition [1] 5% | inhibition [2] 11% | inhibition [3] -8% | outcome [5] | outcome [6] | outcome [7] | outcome [8]
active: growth inhibition [4] 100%

O=C(Nc1cccc(C(F)(F)F)c1)c1cccc2[nH]c(C(F)(F)F)nc12
active: growth inhibition [1] 98% | inhibition [2] 81% | growth inhibition [4] 100%
inactive: inhibition [3] -7% | outcome [5] | outcome [6] | outcome [7] | outcome [8]

COc1ccc(CNCc2ccc(F)cc2)cc1-c1cccc(S(=O)(=O)NCCN2CCCC2)c1
active: growth inhibition [1] 54% | growth inhibition [4] 101%
inactive: inhibition [2] 43% | inhibition [3] -3% | outcome [5] | outcome [6] | outcome [7] | outcome [8]

CN1CCC(C(=O)Nc2cccc(-c3cccc(-c4nc5ccc(F)cc5[nH]4)c3)c2)CC1
inactive: growth inhibition [1] 27% | inhibition [2] 32% | inhibition [3] 0% | outcome [5] | outcome [6] | outcome [7] | outcome [8]
active: growth inhibition [4] 101%

COC(=O)c1cc(OC2CCOC2=O)cc2c1OC(C)(C)O2 (stereo not given)
inactive: growth inhibition [1] -1% | inhibition [2] 6% | inhibition [3] 2% | outcome [5] | outcome [6] | outcome [7] | outcome [8]
active: growth inhibition [4] 97%

CN1CCN(CC(=O)Nc2cccc(-c3ccc(-c4nc5ccc(F)cc5[nH]4)s3)c2)CC1
inactive: inhibition [3] -4% | outcome [5] | outcome [6] | outcome [7] | outcome [8]
active: growth inhibition [1] 94% | inhibition [2] 71% | growth inhibition [4] 101%

CC(=O)c1cccc(S(=O)(=O)NCCCNc2nc3cc(C)cc(C)c3cc2C#N)c1
active: growth inhibition [1] 75% | growth inhibition [4] 95%
inactive: inhibition [2] 11% | inhibition [3] 1% | outcome [5] | outcome [6] | outcome [7] | outcome [8]

CC(=O)Nc1ccc(OCCCCN(Cc2ccccc2C(F)(F)F)c2ccc(C#N)c(C(F)(F)F)c2)c(Cl)c1
inactive: inhibition [2] -1% | inhibition [3] -3% | outcome [5] | outcome [6] | outcome [7] | outcome [8]
active: growth inhibition [1] 71% | growth inhibition [4] 98%

O=C(Nc1ccc(N2CCCCC2)c(Cl)c1)c1ccc(Br)o1
inactive: inhibition [2] -8% | inhibition [3] -1% | outcome [5] | outcome [6] | outcome [7] | outcome [8]
active: growth inhibition [1] 94% | growth inhibition [4] 94%

O=c1[nH]c2ccc(Nc3nccc(NCCc4ccccc4)n3)cc2[nH]1
active: growth inhibition [4] 101%
inactive: growth inhibition [1] 6% | inhibition [2] -1% | inhibition [3] 3% | outcome [5] | outcome [6] | outcome [7] | outcome [8]

CCCc1ccccc1Nc1nc(C)cc(N(CC)CCCN2CCCCC2)n1
inactive: growth inhibition [1] 49% | inhibition [2] 27% | inhibition [3] -3% | outcome [5] | outcome [6] | outcome [7] | outcome [8]
active: growth inhibition [4] 98%

CN1CCN(CCCN(Cc2cccc(-c3cccc(CNC4CCCC4)c3)c2)C(=O)/C=C/c2ccccc2)CC1
inactive: inhibition [3] -5% | outcome [5] | outcome [6] | outcome [7] | outcome [8]
active: growth inhibition [1] 99% | inhibition [2] 84% | growth inhibition [4] 101%

Cc1c(C(=O)Nc2cc(Sc3ccc(F)cc3)cc([N+](=O)[O-])c2)sc2ncn(Cc3ccccc3F)c(=O)c12
active: growth inhibition [4] 98%
inactive: growth inhibition [1] 45% | inhibition [2] 2% | inhibition [3] 5% | outcome [5] | outcome [6] | outcome [7] | outcome [8]

CO/C(=C\C=C\c1cc2cc(Cl)c(Cl)cc2[nH]1)C(=O)NCCCNC12CC3CC(CC(C3)C1)C2
inactive: inhibition [2] 29% | inhibition [3] -2% | outcome [5] | outcome [6] | outcome [7] | outcome [8]
active: growth inhibition [1] 76% | growth inhibition [4] 99%

COc1cc(NC(=O)/C=C/c2ccccc2OC(F)(F)F)cc(OCCN2CCC(O)(c3ccccc3)CC2)c1
active: growth inhibition [1] 50% | inhibition [2] 61% | growth inhibition [4] 102%
inactive: inhibition [3] 2% | outcome [5] | outcome [6] | outcome [7] | outcome [8]

c1cc(CN2CCN(CCN3CCOCC3)CC2)cc(-c2ccc(-c3nc4ccccc4[nH]3)cc2)c1
inactive: inhibition [2] 23% | inhibition [3] -8% | outcome [5] | outcome [6] | outcome [7] | outcome [8]
active: growth inhibition [1] 100% | growth inhibition [4] 100%

O=C(C=NO)Nc1ccccc1[N+](=O)[O-]
inactive: growth inhibition [1] -2% | inhibition [2] -14% | inhibition [3] -2% | outcome [5] | outcome [6] | outcome [7] | outcome [8]
active: growth inhibition [4] 99%

CCC1N=C(N)N=C(N)N1OCc1cccc2ccccc12 (stereo not given)
inactive: growth inhibition [1] 1% | inhibition [3] -4% | outcome [5] | outcome [6] | outcome [7] | outcome [8]
active: inhibition [2] 66% | growth inhibition [4] 93%

N#Cc1cccc(C(=O)Nc2ccc(-c3cccc(CN4CCCC4)c3)cc2)c1
active: growth inhibition [1] 79% | growth inhibition [4] 101%
inactive: inhibition [2] 15% | inhibition [3] 2% | outcome [5] | outcome [6] | outcome [7] | outcome [8]

CCN(C(=O)CSc1cc(C)c2cc(C)cc(C)c2n1)C1CCS(=O)(=O)C1 (stereo not given)
inactive: inhibition [2] 5% | inhibition [3] -1% | outcome [5] | outcome [6] | outcome [7] | outcome [8]
active: growth inhibition [1] 82% | growth inhibition [4] 97%

CN(C)CCNC(=O)c1ccc(-c2cnc3ccc(NCc4ccc(Cl)c(Cl)c4)nn23)cc1
active: growth inhibition [1] 98% | inhibition [2] 60% | growth inhibition [4] 98%
inactive: inhibition [3] -5% | outcome [5] | outcome [6] | outcome [7] | outcome [8]

Cc1cc(N(C)C2CCN(C)C2)nc(Nc2ccccc2Cl)n1 (stereo not given)
inactive: inhibition [2] 1% | inhibition [3] -1% | outcome [5] | outcome [6] | outcome [7] | outcome [8]
active: growth inhibition [1] 84% | growth inhibition [4] 100%

CS(=O)(=O)NCCCNCc1cccc(-c2csc(-c3nc4ccccc4[nH]3)c2)c1
inactive: growth inhibition [1] 9% | inhibition [2] 23% | inhibition [3] 8% | outcome [5] | outcome [6] | outcome [7] | outcome [8]
active: growth inhibition [4] 95%

Cc1ccc2ncc(Cl)c(CCN3CCC(NCc4ccc5c(n4)NC(=O)CS5)CC3)c2n1
inactive: growth inhibition [1] 12% | inhibition [2] 13% | inhibition [3] -3% | outcome [5] | outcome [6] | outcome [7] | outcome [8]
active: growth inhibition [4] 90%

CCCCCC(C)N=C(Nc1ccc([N+](=O)[O-])cc1O)Nc1ccccc1Br (stereo not given)
inactive: inhibition [2] -1% | inhibition [3] 5% | outcome [5] | outcome [6] | outcome [7] | outcome [8]
active: growth inhibition [1] 98% | growth inhibition [4] 99%

CN1CCC(NCc2ccc(-c3cccc(S(=O)(=O)NCc4ccccc4)c3)cc2)CC1
active: growth inhibition [1] 94% | inhibition [2] 72% | growth inhibition [4] 101%
inactive: inhibition [3] -3% | outcome [5] | outcome [6] | outcome [7] | outcome [8]

O=C(/C=C/c1ccc(Cl)c(Cl)c1)NCCCCCN1CCC(NC(=S)Nc2ccc(F)cc2F)CC1
inactive: growth inhibition [1] 18% | inhibition [2] 20% | inhibition [3] 1% | outcome [5] | outcome [6] | outcome [7] | outcome [8]
active: growth inhibition [4] 100%

O=C(Nc1cc2cc(-c3ccc(CN4CCCCC4)cc3)ccc2n2cnnc12)NC1CCCC1
inactive: inhibition [3] -4% | outcome [5] | outcome [6] | outcome [7] | outcome [8]
active: growth inhibition [1] 98% | inhibition [2] 78% | growth inhibition [4] 100%

Cc1c(Cn2nc(Cl)c(N3CCNCC3)cc2=O)cccc1NC(=O)Nc1ccc(-c2ccccc2)cc1
active: inhibition [2] 96% | growth inhibition [4] 80%
inactive: growth inhibition [1] 29% | inhibition [3] 2% | outcome [5] | outcome [6] | outcome [7] | outcome [8]

CCOC(=O)CCCc1cc(NC2CCN(C)CC2)nc(Nc2ccc(C)cc2)n1
active: growth inhibition [4] 90%
inactive: growth inhibition [1] 12% | inhibition [2] 35% | inhibition [3] -2% | outcome [5] | outcome [6] | outcome [7] | outcome [8]

CC(=O)Nc1ccc(OCCCN(Cc2ccccc2C(F)(F)F)c2ccc(C(F)(F)F)c(C#N)c2)c(Cl)c1
active: growth inhibition [4] 85%
inactive: growth inhibition [1] 43% | inhibition [2] 5% | inhibition [3] 3% | outcome [5] | outcome [6] | outcome [7] | outcome [8]

NC(=O)c1cccc(-n2ccc3cc(CNC4Cc5ccccc5C4)ccc32)c1
active: growth inhibition [4] 88%
inactive: growth inhibition [1] 7% | inhibition [2] 17% | inhibition [3] -1% | outcome [5] | outcome [6] | outcome [7] | outcome [8]

Oc1ccc(CC2CCCN(c3nc(NCCCOc4ccccc4-c4ccccc4)nc(N4CCNCC4)n3)C2)cc1 (stereo not given)
active: growth inhibition [1] 77% | inhibition [2] 56% | growth inhibition [4] 95%
inactive: inhibition [3] -4% | outcome [5] | outcome [6] | outcome [7] | outcome [8]

COc1ccc(C(=O)CCC(=O)N(CCC2CCCN2C)Cc2ccc(-c3ccc(CNCCc4ccc(S(C)(=O)=O)cc4)cn3)cc2)cc1F (stereo not given)
active: growth inhibition [4] 93%
inactive: growth inhibition [1] 45% | inhibition [2] 13% | inhibition [3] -2% | outcome [5] | outcome [6] | outcome [7] | outcome [8]

CN(C)C(=S)N=Nc1c(O)[nH]c2ccc(OC(F)(F)F)cc12
inactive: inhibition [2] 36% | inhibition [3] 3% | outcome [5] | outcome [6] | outcome [7] | outcome [8]
active: growth inhibition [1] 52% | growth inhibition [4] 93%

Cc1cc(=O)[nH]c(-n2nc(C)cc2NC(=O)C(c2ccccc2)c2ccccc2)n1
active: growth inhibition [1] 77% | growth inhibition [4] 96%
inactive: inhibition [2] 31% | inhibition [3] -1% | outcome [5] | outcome [6] | outcome [7] | outcome [8]

COCn1ccc2c3c(N)nc(N)nc3ccc21
inactive: growth inhibition [1] 1% | inhibition [3] 6% | outcome [5] | outcome [6] | outcome [7] | outcome [8]
active: inhibition [2] 63% | growth inhibition [4] 88%

COc1ccc2nccc([C@@H](O)CN3CCC(NCc4cc5cccc(O)c5[nH]4)CC3)c2c1
inactive: growth inhibition [1] 35% | inhibition [2] -10% | inhibition [3] -6% | outcome [5] | outcome [6] | outcome [7] | outcome [8]
active: growth inhibition [4] 101%

Oc1ccc(CCNc2nc(NCCCOc3ccccc3-c3cccc(C(F)(F)F)c3)nc(N3CCNCC3)n2)cc1
inactive: growth inhibition [1] 5% | inhibition [2] 24% | inhibition [3] -1% | outcome [5] | outcome [6] | outcome [7] | outcome [8]
active: growth inhibition [4] 93%
